This is an account of results in ChEMBL document CHEMBL3988442, “University of Dundee, Small-Polar-MMV Screening Library” (2021).

Common to all, as to set-up: scale not given: direction of the effect not stated beside the values
Assay [1] addresses Protein translocase subunit SecA (Escherichia coli (strain K12)) (UniProt P10408). Put plainly: Assay to Identify E. coli SecA ATPase Inhibitors. The class given is functional. The note with it: 30 µM.
Assay [2] concerns the target T1, Ubiquitin-activating enzyme e1, putative (Leishmania donovani (strain BPK282A1)) (UniProt E9BSI1).
T1 sequence (whole entry): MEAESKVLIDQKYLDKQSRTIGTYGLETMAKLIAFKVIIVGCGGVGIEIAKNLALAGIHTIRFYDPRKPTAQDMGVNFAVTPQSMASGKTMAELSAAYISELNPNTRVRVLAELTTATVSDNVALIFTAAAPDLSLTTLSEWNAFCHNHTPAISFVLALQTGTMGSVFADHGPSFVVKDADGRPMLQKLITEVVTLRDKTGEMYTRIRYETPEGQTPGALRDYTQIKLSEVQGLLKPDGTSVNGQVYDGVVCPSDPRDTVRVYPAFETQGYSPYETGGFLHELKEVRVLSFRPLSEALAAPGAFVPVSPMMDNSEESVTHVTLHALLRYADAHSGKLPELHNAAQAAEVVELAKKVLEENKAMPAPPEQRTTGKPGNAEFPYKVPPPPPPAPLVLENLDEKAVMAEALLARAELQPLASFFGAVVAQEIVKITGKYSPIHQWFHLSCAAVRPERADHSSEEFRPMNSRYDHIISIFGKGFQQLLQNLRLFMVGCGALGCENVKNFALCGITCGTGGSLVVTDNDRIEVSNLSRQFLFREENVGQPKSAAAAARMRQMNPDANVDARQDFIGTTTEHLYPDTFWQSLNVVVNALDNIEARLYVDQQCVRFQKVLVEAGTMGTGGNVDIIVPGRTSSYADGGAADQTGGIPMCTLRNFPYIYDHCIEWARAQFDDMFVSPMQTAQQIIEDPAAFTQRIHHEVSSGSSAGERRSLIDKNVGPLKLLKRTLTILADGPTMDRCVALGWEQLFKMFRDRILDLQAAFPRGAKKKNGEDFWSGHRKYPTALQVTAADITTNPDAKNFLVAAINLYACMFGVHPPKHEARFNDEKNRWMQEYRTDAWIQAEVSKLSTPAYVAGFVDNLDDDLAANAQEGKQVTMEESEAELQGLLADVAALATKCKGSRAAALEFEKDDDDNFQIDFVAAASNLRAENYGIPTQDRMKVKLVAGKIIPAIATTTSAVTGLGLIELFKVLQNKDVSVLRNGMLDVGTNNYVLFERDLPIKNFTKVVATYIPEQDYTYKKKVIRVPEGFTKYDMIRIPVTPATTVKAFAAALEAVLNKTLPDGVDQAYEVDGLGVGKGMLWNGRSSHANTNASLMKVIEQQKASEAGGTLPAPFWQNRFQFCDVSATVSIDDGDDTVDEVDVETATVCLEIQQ
As to the kind of experiment: Leishmania donovani Ubiquitin Activating Enzyme (LdE1). The class given is functional. The note with it: 30 µM.

Assay [3] has as its target Sialic acid-binding Ig-like lectin 9 (Homo sapiens) (UniProt Q9Y336). Put plainly: Hs-Siglec9 ALPHAscreen SOP 20170721. Conditions: 10 µM.
The test system of another assay is Trypanosoma cruzi. As to the kind of experiment: Trypanosoma cruzi phosphomannomutase and mannose-1-phosphate guanylyltransferase assay. The class given is functional. The note with it: 10 µM.
The target in assay [4] is T2, Arginase-2, mitochondrial (Homo sapiens) (UniProt P78540).
T2 sequence (whole entry): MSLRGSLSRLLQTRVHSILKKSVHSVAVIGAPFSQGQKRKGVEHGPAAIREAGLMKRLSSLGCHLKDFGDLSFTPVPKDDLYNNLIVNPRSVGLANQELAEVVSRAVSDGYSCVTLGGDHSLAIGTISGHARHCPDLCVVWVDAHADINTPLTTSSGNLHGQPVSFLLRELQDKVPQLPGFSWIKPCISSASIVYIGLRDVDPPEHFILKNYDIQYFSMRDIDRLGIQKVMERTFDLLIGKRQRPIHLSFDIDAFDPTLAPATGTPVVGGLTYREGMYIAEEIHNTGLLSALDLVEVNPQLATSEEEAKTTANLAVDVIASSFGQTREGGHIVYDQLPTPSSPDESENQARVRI
Put plainly: in vitro enzyme assay to detect the production of urea directly proportional to the activity of Arginase II. Further: in the data most compounds retested in dose-response had high values. The class given is functional. The note with it: 33.3 µM.

Assay [5] has as its target T3, Proteasome subunit beta (Trypanosoma cruzi) (UniProt O96673).
T3 sequence (whole entry): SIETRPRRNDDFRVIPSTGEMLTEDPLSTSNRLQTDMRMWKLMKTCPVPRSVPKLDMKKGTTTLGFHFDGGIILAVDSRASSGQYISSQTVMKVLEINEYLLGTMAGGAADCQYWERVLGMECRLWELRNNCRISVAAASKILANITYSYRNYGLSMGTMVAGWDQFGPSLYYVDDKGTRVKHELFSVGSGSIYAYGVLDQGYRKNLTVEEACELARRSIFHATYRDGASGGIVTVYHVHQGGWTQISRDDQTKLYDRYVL
Put plainly: Trypanosoma cruzi proteasome chymotrypsin-like activity (TcProtChymo) assay. Further: in the data most compounds retested in dose-response had high values. The note with it: 9.37 µM. The class given is functional.

The next assay is filed under the species Homo sapiens. As to the kind of experiment: To identify inhibition of the IFN signalling (Jak-Stat) pathway via expression of an eGFP reporter gene under the control of an IFN-stimulated response element (ISRE) containing MxA promoter. The note with it: 30 µM. The class given is functional.
Assay [6] addresses T4, Tyrosyl-tRNA synthetase, putative (Trypanosoma cruzi (strain CL Brener)) (UniProt Q4DSP6).
T4 sequence (whole entry): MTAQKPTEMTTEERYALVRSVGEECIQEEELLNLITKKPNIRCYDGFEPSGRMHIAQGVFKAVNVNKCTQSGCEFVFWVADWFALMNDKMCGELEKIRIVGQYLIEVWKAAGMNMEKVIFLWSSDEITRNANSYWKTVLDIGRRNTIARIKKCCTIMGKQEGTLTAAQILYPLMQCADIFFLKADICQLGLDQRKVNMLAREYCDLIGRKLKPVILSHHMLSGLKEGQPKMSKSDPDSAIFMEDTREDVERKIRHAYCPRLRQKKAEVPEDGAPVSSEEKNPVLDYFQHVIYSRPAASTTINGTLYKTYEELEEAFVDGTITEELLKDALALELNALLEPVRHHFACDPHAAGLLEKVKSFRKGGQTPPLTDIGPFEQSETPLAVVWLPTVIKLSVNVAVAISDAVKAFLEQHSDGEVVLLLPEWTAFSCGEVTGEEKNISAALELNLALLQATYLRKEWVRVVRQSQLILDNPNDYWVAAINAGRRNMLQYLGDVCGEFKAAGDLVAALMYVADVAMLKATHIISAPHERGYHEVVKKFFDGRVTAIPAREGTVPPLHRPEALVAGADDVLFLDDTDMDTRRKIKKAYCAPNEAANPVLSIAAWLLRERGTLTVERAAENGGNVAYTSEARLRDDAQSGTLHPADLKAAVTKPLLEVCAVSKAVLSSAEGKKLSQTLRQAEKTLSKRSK
Put plainly: Trypanosoma cruzi tyrosyl tRNA synthetase (TcYRS) _High Tyrosine SOP. Further: in the data most compounds retested in dose-response had high values. The class given is functional. The note with it: 30 µM.

For assay [7], the target named is T4, Tyrosyl-tRNA synthetase, putative (Trypanosoma cruzi (strain CL Brener)). As to the kind of experiment: Trypanosoma cruzi tyrosyl tRNA synthetase (TcYRS) SOP. The class given is functional. The note with it: 30 µM.
For assay [8], the target named is Chromo domain-containing protein 1 (Saccharomyces cerevisiae (strain ATCC 204508 / S288c) (Baker's yeast)) (UniProt P32657). Put plainly: ScCHD-1 Enzyme Inhibition Assay. Further: in the data most compounds retested in dose-response had high values. Conditions: 30 µM. The class given is functional.

For some assays here: Entries with a potency or affinity are not part of this list.

Sequence of Chromo domain-containing protein 1 (Saccharomyces cerevisiae (strain ATCC 204508 / S288c) (Baker's yeast)) (P32657 whole entry, the tested form may be a part): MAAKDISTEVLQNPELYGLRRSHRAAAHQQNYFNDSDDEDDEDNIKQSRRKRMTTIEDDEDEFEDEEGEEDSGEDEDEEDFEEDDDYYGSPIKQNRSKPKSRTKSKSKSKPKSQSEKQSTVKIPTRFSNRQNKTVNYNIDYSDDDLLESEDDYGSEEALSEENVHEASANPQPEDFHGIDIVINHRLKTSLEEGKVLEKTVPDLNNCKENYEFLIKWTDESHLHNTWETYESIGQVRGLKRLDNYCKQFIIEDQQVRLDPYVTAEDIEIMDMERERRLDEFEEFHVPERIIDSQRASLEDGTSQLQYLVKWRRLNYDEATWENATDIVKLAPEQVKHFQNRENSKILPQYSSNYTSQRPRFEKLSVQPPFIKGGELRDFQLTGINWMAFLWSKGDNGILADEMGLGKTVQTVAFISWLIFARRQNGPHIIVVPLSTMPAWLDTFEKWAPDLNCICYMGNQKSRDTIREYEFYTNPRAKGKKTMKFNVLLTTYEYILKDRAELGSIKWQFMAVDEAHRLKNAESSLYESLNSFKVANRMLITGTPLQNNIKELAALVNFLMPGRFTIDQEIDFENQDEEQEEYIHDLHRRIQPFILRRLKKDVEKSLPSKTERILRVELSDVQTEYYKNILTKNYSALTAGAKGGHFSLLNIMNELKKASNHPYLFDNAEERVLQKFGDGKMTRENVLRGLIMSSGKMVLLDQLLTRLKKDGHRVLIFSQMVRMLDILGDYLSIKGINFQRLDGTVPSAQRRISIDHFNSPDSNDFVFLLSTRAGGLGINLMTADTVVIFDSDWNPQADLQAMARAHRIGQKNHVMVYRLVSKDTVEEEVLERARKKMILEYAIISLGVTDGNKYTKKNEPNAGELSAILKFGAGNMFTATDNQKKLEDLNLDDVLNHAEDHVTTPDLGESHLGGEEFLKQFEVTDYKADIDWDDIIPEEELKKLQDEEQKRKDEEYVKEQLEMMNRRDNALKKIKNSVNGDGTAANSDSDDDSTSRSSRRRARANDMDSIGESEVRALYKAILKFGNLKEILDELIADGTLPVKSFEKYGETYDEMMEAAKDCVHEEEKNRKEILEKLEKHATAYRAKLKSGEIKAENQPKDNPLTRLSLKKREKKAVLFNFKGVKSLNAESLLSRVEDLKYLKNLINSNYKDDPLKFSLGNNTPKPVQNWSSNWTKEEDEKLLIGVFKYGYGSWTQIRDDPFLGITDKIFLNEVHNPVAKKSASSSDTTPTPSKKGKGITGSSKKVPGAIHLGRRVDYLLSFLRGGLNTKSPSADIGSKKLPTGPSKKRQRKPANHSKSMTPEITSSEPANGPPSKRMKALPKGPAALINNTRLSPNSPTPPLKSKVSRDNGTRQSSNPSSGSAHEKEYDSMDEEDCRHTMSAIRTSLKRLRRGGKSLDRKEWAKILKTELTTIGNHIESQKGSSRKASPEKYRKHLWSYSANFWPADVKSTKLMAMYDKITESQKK
Sequence of Sialic acid-binding Ig-like lectin 9 (Homo sapiens) (Q9Y336 whole entry): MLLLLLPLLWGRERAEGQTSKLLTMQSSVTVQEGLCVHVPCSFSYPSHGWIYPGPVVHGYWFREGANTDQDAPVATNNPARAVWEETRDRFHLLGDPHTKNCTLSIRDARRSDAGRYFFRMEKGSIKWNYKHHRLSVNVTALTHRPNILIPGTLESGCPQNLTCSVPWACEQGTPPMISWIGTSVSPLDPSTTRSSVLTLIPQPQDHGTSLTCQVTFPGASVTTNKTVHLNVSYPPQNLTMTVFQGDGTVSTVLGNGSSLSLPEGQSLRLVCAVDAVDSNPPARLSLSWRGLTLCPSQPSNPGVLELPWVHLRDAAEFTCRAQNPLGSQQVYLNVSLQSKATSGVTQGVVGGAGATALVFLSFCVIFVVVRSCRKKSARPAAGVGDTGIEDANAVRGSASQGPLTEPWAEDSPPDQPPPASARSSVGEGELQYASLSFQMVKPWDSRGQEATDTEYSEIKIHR
Sequence of Protein translocase subunit SecA (Escherichia coli (strain K12)) (P10408 whole entry): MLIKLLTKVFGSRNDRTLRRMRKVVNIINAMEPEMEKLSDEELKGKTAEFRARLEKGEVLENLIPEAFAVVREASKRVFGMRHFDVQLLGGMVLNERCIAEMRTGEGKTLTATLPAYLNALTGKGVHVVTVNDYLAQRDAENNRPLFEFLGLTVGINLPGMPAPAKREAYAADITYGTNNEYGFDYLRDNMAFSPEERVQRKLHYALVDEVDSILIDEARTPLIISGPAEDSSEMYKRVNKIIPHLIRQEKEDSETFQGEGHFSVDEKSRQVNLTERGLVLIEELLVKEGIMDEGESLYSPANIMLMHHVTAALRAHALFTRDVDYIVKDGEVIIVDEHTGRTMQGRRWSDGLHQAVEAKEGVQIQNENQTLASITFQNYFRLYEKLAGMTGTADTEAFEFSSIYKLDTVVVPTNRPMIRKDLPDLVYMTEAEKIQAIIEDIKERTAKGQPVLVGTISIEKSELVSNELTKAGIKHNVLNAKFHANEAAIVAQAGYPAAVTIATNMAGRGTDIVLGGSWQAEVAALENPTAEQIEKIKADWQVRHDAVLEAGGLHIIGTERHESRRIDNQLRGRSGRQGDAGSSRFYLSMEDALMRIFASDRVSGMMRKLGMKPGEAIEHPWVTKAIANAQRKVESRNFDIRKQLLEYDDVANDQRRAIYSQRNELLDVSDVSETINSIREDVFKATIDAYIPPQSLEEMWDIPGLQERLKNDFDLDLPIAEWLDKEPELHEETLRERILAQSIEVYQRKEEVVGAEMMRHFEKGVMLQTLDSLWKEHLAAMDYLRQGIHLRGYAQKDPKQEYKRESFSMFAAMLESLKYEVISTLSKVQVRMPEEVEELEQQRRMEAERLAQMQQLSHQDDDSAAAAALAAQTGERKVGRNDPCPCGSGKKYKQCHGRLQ

Turning to `COC[C@@]12CC[C@@H](N3CCOCC3)C[C@H]1CCN(c1ncccn1)C2`, the Percent Effect in assay [1] was -6.56%; in assay [2], 13.5%; in assay [3], 17.1%; in the assay on Trypanosoma cruzi, 6.5%; in assay [4] it was 19.9%; in assay [5] it was 14.7%. In addition, the Percent Effect is 0.0489% in the assay listed under Homo sapiens, 4.79% in [6], 12.2% in assay [7] and 88.3% in assay [8].
On to `O=C1CC2(CCN(CC3CC3)C2)CN1c1ccc2c(c1)OCO2` (stereo not given), for which the Percent Effect in [1] was -2.02%; in assay [2], 16.9%; in assay [3], -7.72%; in the assay on Trypanosoma cruzi, 1.07%; in assay [4], 25.9%; in [5] it was 21.6%. For the same compound, the Percent Effect in the assay listed under Homo sapiens is -0.411%; in assay [6], 12.1%; in assay [7], -48.7%; in [8] it was -4.12%.
With `Cc1cc(C)n(CC2CCCCN2CCCS(N)(=O)=O)n1` (stereo not given), the Percent Effect was 1.22% in assay [1]; 18.7% in [2]; -2.13% in assay [3]; -2.01% in the assay with Trypanosoma cruzi; 4.88% in assay [4]; 12.8% in assay [5]. Besides, the Percent Effect was 8.38% in the assay listed under Homo sapiens, -0.526% in [6], 7.69% in assay [7] and -8.39% in assay [8].
As to `CC[C@@H]1N(Cc2ccsc2)CCC[C@]12CCC(=O)N2C`, the Percent Effect in assay [1] was -5.65%; in assay [2], 3.9%; in [3], -0.653%; with Trypanosoma cruzi, -1.69%; in [4], 1.37%; in assay [5], 2.66%. Moreover, the Percent Effect is 32.3% in the assay filed under Homo sapiens, -0.966% in assay [6], -12.5% in assay [7] and 0.966% in assay [8].
For `CC(C)N(Cc1nc2c(cnn2C)c(=O)[nH]1)c1ccccc1`, the Percent Effect was -2.48% in assay [1]; 10.3% in assay [2]; -5.08% in assay [3]; 5.54% in the assay on Trypanosoma cruzi; 4.1% in assay [4]; 1.96% in assay [5]. Also, the Percent Effect is 7.17% in the assay filed under Homo sapiens, 5.26% in assay [6], 18.1% in [7] and -3.23% in assay [8].
`CC(C)Cc1nc(OCC(N)=O)c(C#N)c2c1CCC2`: the Percent Effect in assay [1] was -2.5%; in [2], 5.41%; in assay [3], 10.8%; in the assay on Trypanosoma cruzi, -9.99%; in assay [4] it was 1.75%; in [5] it was 19.4%. The Percent Effect in the assay listed under Homo sapiens was 20.7%; in assay [6], 3.72%; in assay [7] it was 7.32%; in assay [8] it was -3.73%.
For the compound `CC(C)c1noc(CCCC(=O)NC2CCS(=O)(=O)C2)n1` (stereo not given), the Percent Effect in assay [1] is -0.362%; in assay [2], 13.3%; in assay [3], -4.53%; with Trypanosoma cruzi it was 2.01%; in [4] it was -7.98%; in assay [5], 12.6%. Moreover, the Percent Effect in the assay listed under Homo sapiens is 8.49%; in assay [6], 5.79%; in [7], 15.4%; in assay [8] it was -11%.
As for `CCOCC1CC2(CCN(C(=O)c3ccccc3F)CC2)CO1` (stereo not given), the Percent Effect was -6.56% in assay [1]; 6.49% in [2]; -7.4% in assay [3]; -3.41% in the assay on Trypanosoma cruzi; -7.29% in assay [4]; -0.794% in assay [5]. Also, the Percent Effect in the assay filed under Homo sapiens is -3.95%; in assay [6] it was 2.63%; in [7] it was 7.69%; in assay [8], -0.095%.
For `CCc1ccc(O)c(C(=O)NC2CCN(Cc3ccncc3)CC2)c1`, the Percent Effect was -1.01% in [1]; 12.8% in assay [2]; -9.09% in [3]; -4.98% in the assay on Trypanosoma cruzi; 1.64% in assay [4]; 5.55% in assay [5]. Besides, the Percent Effect in the assay listed under Homo sapiens is 44.9%; in assay [6] it was 1.44%; in assay [7] it was 8.43%; in assay [8] it was -6.65%.
With `CN1[C@H](CN2CCCC2)C[C@@H]2CN(C(=O)Cc3cccs3)CC[C@@H]21`, the Percent Effect in [1] is -2.98%; in assay [2] it was 16.9%; in assay [3] it was -1.33%; in the assay with Trypanosoma cruzi, -3.56%; in [4], 0%; in assay [5], 5.75%. Also, the Percent Effect in the assay filed under Homo sapiens is 2.07%; in [6], 7.73%; in [7] it was 2.5%; in assay [8] it was -11.2%.
For the compound `CCn1cc(C(=O)N2CCCC(c3[nH]ncc3S(C)(=O)=O)C2)cn1` (stereo not given), the Percent Effect in [1] was -2.25%; in assay [2] it was 12%; in assay [3], -0.292%; in the assay on Trypanosoma cruzi it was 0.395%; in assay [4], -0.443%; in [5] it was 13.1%. Besides, the Percent Effect in the assay filed under Homo sapiens was -2.06%; in assay [6] it was 4.23%; in assay [7], 20%; in assay [8], -20.4%.
On to `CC(Nc1cccc(CN2CCOC2=O)c1)C(=O)Nc1ccccc1F` (stereo not given), for which the Percent Effect in assay [1] was -0.263%; in assay [2], 7.69%; in [3], 0.909%; in the assay with Trypanosoma cruzi, -1.41%; in assay [4] it was 4.51%; in assay [5] it was 3.5%. In addition, the Percent Effect is 29.9% in the assay listed under Homo sapiens, 2.39% in assay [6], 8.43% in assay [7] and -5.9% in [8].
Turning to `COc1ccccc1-c1cc(C(F)(F)F)c2c(C)nn(CC(=O)O)c2n1`, the Percent Effect was 5.48% in assay [1]; 14.7% in assay [2]; -8.22% in [3]; -2.56% in the assay on Trypanosoma cruzi; 6.64% in assay [4]; 11.5% in assay [5]. Moreover, the Percent Effect in the assay filed under Homo sapiens was 26.5%; in assay [6], -13.8%; in [7], -17.5%; in assay [8] it was -17.5%.
Regarding `Cc1ccc(-c2cc(CN3CCCC(Cn4cncn4)C3)on2)cc1` (stereo not given), the Percent Effect is -6.67% in assay [1]; 7.79% in assay [2]; -2.07% in [3]; -1.68% in the assay with Trypanosoma cruzi; 1.84% in [4]; 4.39% in assay [5]. For the same compound, the Percent Effect in the assay listed under Homo sapiens is 28%; in [6], 0%; in assay [7], 4.71%; in assay [8], -3.73%.
